Shown is part of a subset that was picked to be rich in hits.
Autofluor counter – flagged as autofluorescent in microsphere protease counterscreen; 360,000 tested, 3.1% active; compound autofluorescence counterscreen, microsphere flow cytometry; hits give high values; fluorescence intensity (concentration not given with the values); AID 624483; in the data active = fluorescence intensity above about 16000; inconclusive = no clear call, values can overlap the other calls
BoNT A protease – blocks Botulinum neurotoxin A light chain protease | inhibition, % at 10 µM | 360,000 tested, 0.17% active | multiplex microsphere protease substrate cleavage, flow cytometry; also: plate controls were buffer without enzyme for full effect and enzyme alone for no effect
BoNT-F LC inh – inhibitors of Botulinum neurotoxin F light chain protease. 360,000 tested, 0.22% active. inhibition, % at 10 µM. Multiplex microsphere protease cleavage assay, flow cytometry; in the data active = inhibition above about 35%, passing the limit was not always enough; inconclusive = no clear call, values can overlap the other calls; also: plate controls were buffer without enzyme for full effect and enzyme alone for no effect
Anthrax LF prot – inhibitors of Bacillus anthracis lethal factor protease. P15917. multiplex microsphere protease cleavage assay, LF. inhibition, % at 10 µM. 360,000 tested, 0.12% active. AID 588501; also: plate controls were buffer without enzyme for full effect and enzyme alone for no effect
TcdB inh – inhibitors of Clostridioides difficile toxin B glycohydrolase; AID 652162; inhibition, % at 9.99 µM; 350,000 tested, 0.24% active; P18177; TcdB glycohydrolase enzymatic assay, plate reader; in the data active = inhibition above about 10%
Numbers without * were called inactive; ? = inconclusive; . = not tested or not shown. Rule as the data show it, unless noted: active = inhibition above about 30%; inconclusive = no clear call, values can overlap the other calls; inactive = below that.

SMILES	Autofluor counter	BoNT A protease	BoNT-F LC inh	Anthrax LF prot	TcdB inh
O=C(c1cc(-c2ccccc2)nc2ccccc12)N1CCC2(CC1)OCCO2	23724*	-1	-2	0	2
O=C1c2cccnc2C(=O)N1Cc1ccc(F)cc1	21659*	3	3	-9	.
Cc1[nH]nc(N=CC2=C(O)CC(c3ccco3)CC2=O)c1-c1ccc(Cl)cc1 (stereo unspecified)	23437*	-3	-4	-1	2
COC(=O)c1ccc(CN2CC(=O)N3[C@H](CO)[C@H](c4ccc(-c5ccccc5F)cc4)[C@@H]3C2)cc1	.	.	.	.	1
COc1ccc(C(=O)NC(=S)N(Cc2ccccc2)Cc2ccccc2)cc1	16570*	0	-2	-6	.
Cc1ccc(N2C(=O)C3C4C=CC(C4)C3C2=O)cc1 (stereo unspecified)	2848	1	-4	-2	.
Cc1cc(C)n(CC(=O)NN)n1	4225	0	-1	0	-1
COC(=O)c1cn(CCOc2ccc(C)cc2)c2ccccc12	22793*	-2	-3	-3	.
CCOC(=O)Nc1ccc2c(C)cc(=O)oc2c1	16452*	-2	-5	-4	.
C[C@@H]1CN([C@@H](C)CO)C(=O)Cc2cc(N(C)C)ccc2O[C@@H]1CN(C)C(=O)Nc1cccc2ccccc12	.	.	.	.	-5
Cc1ccsc1C(=O)OCC(=O)Nc1ccc(Cl)cc1C(F)(F)F	2801	1	4	1	2
COc1ccc(-c2c[n+]3c4n2CCCCC4=C(c2ccc(Br)cc2)C3)cc1	22490*	?	-16	2	.
CC(C)C(=O)c1cc2c(cc1NC(=O)c1ccccc1)OCCO2	23685*	?	-3	-2	.
CCOC(=O)c1oc2ccccc2c1NC(=O)c1ccc2c(c1)OCO2	24146*	-4	-5	-2	.
CCOc1ccccc1Nc1nc(N)nc(CSc2nccc(C)n2)n1	4788	1	-7	-2	.
CC(=O)c1ccc(NC(=O)C2CCCN2S(=O)(=O)c2ccc(F)cc2)cc1 (stereo unspecified)	6120	-1	-5	-4	1
CN(C)C(=O)C[C@@H]1CC[C@H](NC(=O)C2CCC2)[C@@H](CO)O1	.	.	.	.	0
O=[N+]([O-])c1ccc(O)c(/C=N/NC2=NS(=O)(=O)c3ccccc32)c1	2644	6	41*	1	0
C[C@H](CO)N1C[C@H](C)[C@@H](CN(C)CC2CCCC2)Oc2ncc(C#CCc3ccccc3)cc2C1=O	.	.	.	.	0
CO[C@H]1CN(C)C(=O)c2ccc(NC(=O)C3CC3)cc2OC[C@@H](C)N(C(=O)Cc2ccccn2)C[C@H]1C	.	.	.	.	0
O=C1CCCC(O)=C1N=Nc1c(Cl)cc(C(F)(F)F)cc1Cl	2889	4	?	83*	1
Oc1ccc(/C=N/Nc2ncnc3nc[nH]c23)cc1	4425	-1	0	-4	10*
Cc1cc(C(=O)NC(C)c2ccc3c(c2)OCO3)cs1 (stereo unspecified)	22313*	?	-7	2	.
CC1(C)CC(=O)C(C=Nc2ccc(N)cc2)=C(O)C1	3950	0	-6	-6	13*
Cc1ccc2c(c1)N(CCC(=O)NCCN1CCOCC1)C(=O)CO2	20041*	-1	-3	0	.
SMILES	Autofluor counter	BoNT A protease	BoNT-F LC inh	Anthrax LF prot	TcdB inh
Cn1c(-c2ccc(C(C)(C)C)cc2)n[nH]c1=S	2801	1	-2	1	.
COc1cccc(-c2ccc3c(c2)[C@H]2[C@H](CCN2S(=O)(=O)c2ccc(F)cc2)[C@H](CO)N3C)c1	.	.	.	.	0
COc1ccc(S(=O)(=O)Nc2cccc3c2O[C@@H](CN(C)CC2CC2)[C@H](C)CN([C@@H](C)CO)C3=O)cc1	.	.	.	.	0
Cc1c(C(=O)O)oc2ccc(S(=O)(=O)NCc3ccc(F)cc3)cc12	24054*	-2	-6	-2	.
NC(=O)CSc1nnc(-c2ccc(S(=O)(=O)N3CCOCC3)cc2)n1CC1CCCO1 (stereo unspecified)	22288*	1	3	-6	1
CN(c1ccccc1C(=O)N1CCc2ccccc2C1)S(C)(=O)=O	22577*	0	0	-4	.
COc1ccccc1CN1[C@H](CO)[C@@H]2c3ccccc3N(C(=O)C3CCCC3)C[C@@H]21	.	.	.	.	0
O=C(C(c1ccccc1)c1ccccc1)N1CCC(c2nc(-c3ccccc3Cl)no2)CC1	2325	0	4	-3	.
C[C@@H]1CCCCO[C@H](CN(C)C(=O)CCC(F)(F)F)[C@H](C)CN([C@@H](C)CO)C(=O)c2cc(NC(=O)Cc3ccccc3)ccc2O1	.	.	.	.	1
CN1CCN(S(=O)(=O)c2ccc(-c3ccc(Cl)cc3)cc2)CC1	20018*	-1	-5	1	.
CCOC(=O)c1ccc(NC(=S)N2CCN(S(C)(=O)=O)CC2)cc1	16800*	-1	-1	-3	.
Cc1ccc(-c2cc(-c3ccccc3)[nH]c(=S)c2C#N)cc1	3663	0	-7	-2	.
O=C(c1ccccc1F)N1CCN(c2ccc([N+](=O)[O-])c3ncccc23)CC1	2530	1	2	0	.
CN1CCN(c2ccc([N+](=O)[O-])cc2NC(=O)c2ccccc2)CC1	16981*	?	-3	-4	.
COc1ccc(NC(=O)CN2CCC(C)CC2)cc1	17348*	-5	-7	-4	.
COC(=O)c1cccc(NC(=O)CSc2nc(=O)cc(N)n2-c2ccccc2)c1	16937*	-1	0	-3	.
O=C(NCc1ccc2c(c1)OCO2)C1CCN(c2ccc(S(=O)(=O)N3CCCC3)cc2)CC1	19826*	-1	-4	-2	1
O=S(=O)(NC1CCCCCC1)c1cccc2cccnc12	16645*	-2	-6	-8	.
O=C(NC[C@@H]1CC[C@@H]2[C@@H](CN2Cc2cccc(Cl)c2)O1)C1CCOCC1	.	.	.	.	0
Cc1ccc(CSc2nnc(-c3ccco3)n2N)cc1	23093*	0	1	-2	.
COc1ccc2c3c(n(C)c2c1)[C@H](CO)N(Cc1ccccc1)CC31CCN(S(C)(=O)=O)CC1	.	.	.	.	1
Cc1cc(Br)cn2c(Cc3ccccc3)c(-c3cccc(Br)c3)nc12	6486	2	0	0	1
O=C(NNc1ccccc1[N+](=O)[O-])Nc1ccc(F)cc1	2030	-1	-4	-1	0
C[C@@H]1CN([C@@H](C)CO)S(=O)(=O)c2ccc(C#Cc3ccncc3)cc2O[C@H]1CN(C)C(=O)C1CC1	.	.	.	.	11*
O=C(Nn1c(O)c(C=C2N=c3ccccc3=N2)sc1=S)c1ccccc1Cl	5061	61*	55*	65*	.
SMILES	Autofluor counter	BoNT A protease	BoNT-F LC inh	Anthrax LF prot	TcdB inh
C[C@H]1CCCCO[C@H](CN(C)C(=O)Nc2cccc3ccccc23)[C@@H](C)CN([C@@H](C)CO)C(=O)c2cc(NS(=O)(=O)c3ccc(Cl)cc3)ccc2O1	.	.	.	.	-1
COCC(=O)N(C)C[C@H]1Oc2cc(-c3ccncc3)ccc2S(=O)(=O)N([C@H](C)CO)C[C@@H]1C	.	.	.	.	-1
CC(C)NC(=O)N(C)C[C@@H]1Oc2ccc(NC(=O)Nc3ccc(F)cc3)cc2CC(=O)N([C@@H](C)CO)C[C@H]1C	.	.	.	.	-1
O=C(Nc1ccc(CN2CCOCC2)cc1)c1cccc(F)c1	18588*	3	1	0	.
COC(=O)c1ccccc1NC(=O)Nc1cc(C)cc(C)n1	21356*	4	6	-1	.
COc1ccc(-c2nc(C#N)c(NCc3ccccc3Cl)o2)cc1	20055*	?	4	0	.
CCOc1ccc(N2C(=O)CC(N3CCN(c4ccc(Cl)cc4)CC3)C2=O)cc1 (stereo unspecified)	3341	0	-9	13	0
